Nrf2 inh = blocks Nrf2 signaling | A549 ARE-Fluc reporter, luciferase luminescence, 18-24 h | Potency, µM (doses to about 46 µM), most hits filed as inhibitors | 2.1% of 360,000 active | AID 504444; also: nearly all actives have a fitted effect of over 60% in size
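A549 ARE_Fluc cells, 5000/well, 5% FBS OPTI-MEM; compounds in dose-response, 18-24 h at 37 °C/5% CO2; CellTiter-Fluor viability read (Ex 405/Em 525), then BugLite luciferase luminescence = Nrf2 activity.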
S2 tox = cell viability loss in ATXN counter-screen; S2 cells (HEK-293 line with an ATXN2-luciferase reporter) viability, CellTiter-Fluor protease fluorescence, 24 h; 0.49% of 400,000 active; Potency, µM (titrated, usually from 56.7 µM), most hits filed as cytotoxic; also: nearly all actives have a fitted effect of over 40% in size
A549 tox = kills or reduces viability of A549 cells in Nrf2 counter-screen; A549 ARE-Fluc cells, CellTiter-Fluor viability, 18-24 h; Potency, µM (doses to about 46 µM), most hits filed as inhibitors; 0.16% of 390,000 active; AID 504648
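A549 ARE-Fluc cells in 5% FBS OPTI-MEM, 5000 cells/well, rested 2 h then exposed to compounds in concentration-response for 18-24 h at 37 °C. Viability by CellTiter-Fluor fluorescence (Ex 405/Em 525) after 30 min; luciferase luminescence (BugLite, 15 min, RT) read afterwards.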
HepG2 tox-1 = counter-screen for TGF-b inhibitors: cytotoxicity in HepG2 cells. 0.76% of 410,000 active. Potency, µM (highest dose often 46.1 µM), actives largely listed as cytotoxic. HepG2 CAGA-GFP viability, ATP luminescence, 18 h
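HepG2 CAGA-GFP cells (1000/well, DMEM with 1% FBS) received compound, then TGF-beta at 500 pg/mL final, and were incubated 18 hours at 37 degrees C. Viability was read by CellTiter-Glo luminescence. Media-only wells were set as complete cell-killing and DMSO as no toxicity.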
ATXN2 expr inh = reduces ATXN2 reporter expression in HEK-293 cells | HEK-293 ATXN2-luciferase reporter, luminescence, 24 h | 0.72% of 360,000 active | AID 1745845 | Potency, µM (titrated, usually from 57 µM), hits mostly inhibitors; also: nearly all actives have a fitted effect of over 55% in size
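ATXN2-luciferase reporter cells (luciferase flanked by upstream and downstream ATXN2 gene portions) were treated 24 h at 37 °C with compounds at up to 57 uM. SteadyGlo luminescence gave expression; GF-AFC fluorescence gave viability.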
TGFb inhibitor = TGF-b pathway inhibition. HepG2 CAGA-GFP TGF-b/SMAD3 reporter, GFP fluorescence, 18 h; TGF-beta stimulated, 500 pg/mL final. Potency, µM (doses to about 46.1 µM), usual class: inhibitors. 1.2% of 410,000 active. AID 588855; also: nearly all actives have a fitted effect of over 65% in size
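First, reporter cells (HEPG2 CAGA-GFP) rested 2 h at 37 degrees C. Next, compounds were pinned in and TGF-beta added to 500 pg/mL final. After 18 h, GFP was imaged per cell and summed per well.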
TGFb confirm = TGF-b pathway inhibition, cherry-pick retest. shares compounds with TGFb inhibitor. HepG2 CAGA-GFP TGF-b reporter, GFP fluorescence, 18 h; cells stimulated with TGF-beta, 500 pg/mL. Potency, µM (series often up to 46.1 µM), hits mostly inhibitors. 63% of 1,600 active. AID 720534; also: nearly all actives have a fitted effect of over 65% in size
HepG2 tox-2 = HepG2 cytotoxicity, TGF-b inhibitor counterscreen. 27% of 1,600 active. AID 720535. shares compounds with TGFb inhibitor. HepG2 CAGA-GFP viability, ATP luminescence, 18 h; cells stimulated with TGF-beta, 500 pg/mL. Potency, µM (top dose mostly 46.1 µM), actives largely listed as inhibitors; also: nearly all actives have a fitted effect of over 70% in size
CCL64 TGFb inh = blocks TGF-b signaling in CCL64 reporter cells; shares compounds with TGFb inhibitor; Potency, µM (doses to about 46.1 µM), actives largely listed as inhibitors; CCL64 CAGA-GFP reporter, TGF-b stimulated, GFP fluorescence, 18 h; 41% of 1,600 active; also: nearly all actives have a fitted effect of over 65% in size
TGFb COP inh = TGF-b inhibition validated with COP promoter; Potency, µM (top dose mostly 46.1 µM), usual class: inhibitors; shares compounds with TGFb inhibitor; HepG2 COP-GFP TGF-b reporter, GFP fluorescence, 18 h; cells stimulated by added recombinant TGF-beta; AID 720537; 3% of 1,600 active; also: nearly all actives have a fitted effect of over 70% in size
Hits are given with their value; i = inactive; ? = inconclusive; nt = no result given; [ ] = dose if it differs, or a comment. A selection: hits, their analogues and other compounds. The true share with any hit is near 3.8%. Calls follow the shape of the dose curve; as a rule, active = well fitted curve in the direction sought with a large enough effect; inconclusive = small, poorly fitted or top-dose-only effect, or another doubt; inactive = no such curve, though single readings can be large; an effect the other way counts as inactive or inconclusive.

SMILES | Nrf2 inh | S2 tox | A549 tox | HepG2 tox-1 | ATXN2 expr inh | TGFb inhibitor | TGFb confirm | HepG2 tox-2 | CCL64 TGFb inh | TGFb COP inh
CCCN(c1ccccc1F)S(=O)(=O)c1cc(-c2cc(C)no2)ccc1C | ? | nt | i | i | nt | ? | nt | nt | nt | nt
O=C(O)c1ccc(S(=O)(=O)N[C@H](Cc2ccc(O)cc2)C(=O)O)cc1 | i | nt | i | nt | nt | nt | nt | nt | nt | nt
O=C(Nc1ccc(N2CCOCC2)c(Cl)c1)c1ccc([N+](=O)[O-])o1 | i | ? | i | 12.6µM | nt | 8.91µM | 14.6µM | 20.6µM | 13µM | ?
O=C(NC1CCCC(C(F)(F)F)C1)c1ccc([N+](=O)[O-])o1 (stereo not given) | i | i | i | 16µM | i | 10µM | 7.3µM | 23µM | ? | ?
C=CCn1c(CSCc2ccc(Cl)cc2)nnc1SCC(=O)NCc1ccccc1 | ? | ? | i | i | i | 8.9µM | ? | i | i | i
O=C(Nc1cccc(S(=O)(=O)Nc2ccccc2Cl)c1)c1ccc(Cl)nc1 | 5.2µM | i | i | i | i | 13µM | 8.2µM | i | i | i
O=C(NCc1ccccc1)c1cnc(N2CCCCC2)c2ccccc12 | nt | nt | i | i | nt | i | nt | nt | nt | nt
COc1ccc(C(=O)c2sc(Nc3ccccc3F)nc2N)cc1 | ? | ? | i | i | nt | i | nt | nt | nt | nt
CCC1(CC)NC(=O)N(CC(=O)OCC(=O)Nc2cc(OC)ccc2OC)C1=O | i | i | i | i | i | i | nt | nt | nt | nt
S=C(NCc1cccnc1)Nc1cccc2ccccc12 | i | i | i | i | i | i | nt | nt | nt | nt
COc1ccc(C(=O)C(CCC(CNC(C)(C)C)C(=O)c2ccc(OC)cc2)CNC(C)(C)C)cc1 (stereo not given) | ? | ? | ? | i | ? | 7.1µM | ? | 18µM | 4.1µM | ?
O=C(OC(C(=O)Nc1cc(Cl)cc(Cl)c1)c1ccccc1)C1=COCCO1 (stereo not given) | i | ? | i | i | i | 16µM | ? | ? | 18µM | i
O=C(N[C@@H]1CCC(=O)N(CC[C@H](Sc2ccc(Br)cc2)c2ccccc2)CC1)OCc1ccccc1 | ? | ? | i | i | i | ? | nt | nt | nt | nt
COc1ccc(C(=O)NCC(=O)OCC(=O)c2ccc3ccccc3c2)cc1 | ? | nt | i | i | nt | i | nt | nt | nt | nt
Cc1cc(C)cc(NC(=O)Cn2c(=O)oc3cc(S(=O)(=O)N4CCC(C)CC4)ccc32)c1 | ? | i | i | 7.9µM | ? | 7.9µM | ? | i | ? | i
CCN1C[C@@H]2[C@@H]3C(=O)N(C)C(=O)[C@@H]3[C@](CC)(C1=O)N2C(=O)c1ccc(Cl)cc1 | i | i | i | i | i | i | nt | nt | nt | nt
O=[N+]([O-])c1ccc(NC(=S)NCCc2ccc(Cl)cc2)cc1 | ? | ? | ? | 11µM | ? | 6.3µM | 15µM | 21µM | 4.6µM | i
CCc1ccccc1NC(=O)c1ccc(CN2CCC(Cc3ccccc3)CC2)cc1 | ? | i | i | i | i | ? | nt | nt | nt | nt

High-throughput results: PubChem BioAssay, National Center for Advancing Translational Sciences (NCATS)
